About 6,100 (1.1%) of roughly 580,000 compounds were called active. About 15% were inconclusive and are not listed. Calls come from the whole dose curve; as a rule, active = well fitted inhibition curve with a large enough effect; inconclusive = small, poorly fitted or top-dose-only effect, or another doubt; inactive = no such curve, though single readings can be large or run the other way. The sample as a whole holds a higher share of actives than the screen did.
Molecular target: Polyunsaturated fatty acid lipoxygenase ALOX12 (Homo sapiens) (UniProt P18054)
Sequence (P18054 whole entry, looked up): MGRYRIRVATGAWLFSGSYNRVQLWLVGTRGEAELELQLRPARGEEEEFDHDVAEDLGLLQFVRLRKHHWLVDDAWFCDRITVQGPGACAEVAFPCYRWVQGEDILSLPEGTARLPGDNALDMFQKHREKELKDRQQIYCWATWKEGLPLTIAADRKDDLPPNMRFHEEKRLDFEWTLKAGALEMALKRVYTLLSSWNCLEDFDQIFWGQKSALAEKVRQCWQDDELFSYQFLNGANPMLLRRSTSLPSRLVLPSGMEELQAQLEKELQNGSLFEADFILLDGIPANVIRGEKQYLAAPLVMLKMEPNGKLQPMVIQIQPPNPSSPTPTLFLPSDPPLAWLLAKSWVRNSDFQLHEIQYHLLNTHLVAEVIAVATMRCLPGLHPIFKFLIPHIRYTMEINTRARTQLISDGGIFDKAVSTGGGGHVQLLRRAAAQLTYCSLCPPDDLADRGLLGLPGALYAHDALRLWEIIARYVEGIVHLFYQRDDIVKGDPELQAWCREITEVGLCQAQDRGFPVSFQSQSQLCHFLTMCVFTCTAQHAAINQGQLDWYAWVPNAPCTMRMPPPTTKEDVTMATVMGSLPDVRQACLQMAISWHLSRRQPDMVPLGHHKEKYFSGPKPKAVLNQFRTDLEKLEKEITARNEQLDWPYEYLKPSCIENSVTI
Assay: Primary qHTS assay for inhibitors of human arachidonate 12S-lipoxygenase (ALOX12): Round 2
Details: purified 12hLO, xylenol orange hydroperoxide absorbance; series mostly up to 108 µM; activity change, negative = inhibition: at the top concentration
Outline: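 Hydroperoxide product was detected by ferrous iron/xylenol orange as the 573 to 405 nm absorbance ratio. Arachidonic acid at 40 uM (final) was turned over for 30 min at room temperature by 150 nM human 12hLO, pH 7.0 Hepes buffer, after 15 min compound preincubation.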
% is set by controls: 0 for no effect and ±100 for the full control effect; potency is the fitted concentration of half-maximal effect.

SMILES | activity change, negative = inhibition | Potency
CC1CC(=S)Nc2ccccc2N1Cc1ccccc1 (stereo not given) |  | 44.7 µM (active)
O=C(COc1ccc(F)cc1Cl)Nc1ncn[nH]1 | 77.9% (inactive) | 
CCOc1ccc(C(=O)N2CCC(c3n[nH]c(=O)n3-c3ccccc3)CC2)cc1OCC | 25.8% (inactive) | 
CCCCCCc1cc2c3c(c(=O)oc2cc1OCC(=O)C(C)(C)C)CCCC3 | 22.2% (inactive) | 
CCN(c1ccc(Cl)cc1)S(=O)(=O)c1nnc(NC(=O)c2ccco2)s1 | -23.8% (inactive) | 
Cn1c(=O)c2c(nc(NCc3ccccc3)n2Cc2cccc(F)c2)n(C)c1=O | 9.35% (inactive) | 
O=C(O)CCC(=O)C(CC(=O)O)CC(=O)O | -22.1% (inactive) | 
CCC1(C)COC(c2ccc(OC)c(OC)c2)OC1 (stereo not given) | -2.84% (inactive) | 
N#Cc1ccccc1Sc1ccccc1C(=O)OCC(=O)NC1CCCCC1 | -7.61% (inactive) | 
COc1ccc(C2C(=O)N(C3CCCCCC3)CC(=O)N2CCc2ccc(Cl)cc2)cc1OC (stereo not given) | -25.5% (inactive) | 
CC(=O)N1CCC2(CCCN(Cc3ccccc3)C2)CC1 | -19.8% [at 57.4 µM] (inactive) | 
O=C(COc1ccc(Cl)cc1Cl)NCCCNC(=O)c1cnccn1 | 0.217% (inactive) | 
CCCNC(=O)C1(C)CCCN(Cc2cccc(C(F)(F)F)c2)C1 (stereo not given) | -21.5% (inactive) | 
CCCc1cc(=O)[nH]c(SCc2ccc(C#N)cc2)n1 | 0% (inactive) | 
CN(CC(=O)Nc1ccc(Cl)cc1)C(=O)c1ccc(COc2ccccc2)cc1 | -58.7% (inactive) | 
N#CCCN1CCC(c2ccccc2)C1 (stereo not given) | -9.5% (inactive) | 
O=C(c1ccc2c(c1)N(C(=O)c1ccccc1)CC2)N1CCN(c2ccc(Cl)cc2)CC1 | 38.8% (inactive) | 
O=C(NC1CCCCCC1)C1CCN(C(=O)c2ccc(Cl)cc2)CC1 | 240% (inactive) | 
CC1(C)C2CC[C@]3(C)C(CC=C4[C@@H]5C[C@@](C)(CO)CC[C@]5(C(=O)O)CC[C@]43C)[C@@]2(C)CC[C@@H]1O (stereo not given in full) | 15.7% (inactive) | 
CC(C)Cn1cnc2c1c(=O)n(CC(=O)OCc1ccc(F)cc1)c(=O)n2Cc1ccccc1 | -0.353% (inactive) | 
CCOC(=O)c1ccc(NC(=O)N2Cc3[nH]cnc3C[C@H]2c2nc(-c3ccc(Cl)cc3)no2)cc1 | 37.1% (inactive) | 
O=C(O)c1ccc(Nc2nc(-c3ccc4ccccc4c3)cs2)cc1O |  | 31.6 µM (active)
Cc1cccc(OCCn2c(CN3CCCCC3)nc3ccccc32)c1 | 5.02% (inactive) | 
CCCn1nnc(NC(=O)c2cc3ccccc3cc2OC)n1 | -6.59% (inactive) | 
O=C(NS(=O)(=O)c1cccs1)[C@H]1O[C@@H](n2ccc(=O)[nH]c2=O)[C@H](O)[C@@H]1O |  | 31.6 µM (active)

SMILES | activity change, negative = inhibition | Potency
Cc1c(Cc2ccccc2)c(=O)oc2c(C)c(OC(C)C(=O)O)ccc12 (stereo not given) | -4.47% (inactive) | 
O=C(Cc1ccc(Cl)cc1)NCc1nnc2ccc(-c3ccc(F)cc3)nn12 | -6.29% (inactive) | 
CC1(C)[C@H](O[C@H]2O[C@H](C(=O)O)[C@@H](O)[C@H](O)[C@H]2O[C@@H]2O[C@H](C(=O)O)[C@@H](O)[C@H](O)[C@H]2O)CC[C@@]2(C)[C@H]1CC[C@]1(C)[C@H]2C(=O)C=C2[C@H]3C[C@@](C)(C(=O)O)CC[C@]3(C)CC[C@]21C |  | 8.63 µM (active)
Cc1cc(NC(=O)CCN2CCN(Cc3ccccc3)CC2)ccc1Br |  | 3.16 µM (active)
CC(C)C[C@@H]1N[C@H](C(=O)NCc2ccc(F)cc2)Cc2cn(C)c3cccc1c23 | 23.5% [at 176 µM] (inactive) | 
O=C(Nc1ccccc1NS(=O)(=O)c1cccs1)c1ccc([N+](=O)[O-])cc1 | -7.02% (inactive) | 
Cc1ccccc1N1CCCN(Cc2ccccc2OCCO)CC1 | 29.5% (inactive) | 
Oc1cc2c(cc1O)CN(C(=S)NCCc1ccc(Cl)cc1)CCC2 |  | 17.8 µM (active)
Cc1ccc(NC(=S)NCCc2ccc(Cl)cc2)c(C)c1 |  | 35.5 µM (active)
O=C(c1ccc2c(c1)OCO2)N1CCC2(CC1)NC(=O)N(c1ccccc1)N2 |  | 5.01 µM (active)
CCCNC(=O)NNC(=O)c1cn(C)c2ccccc12 | -3.21% (inactive) | 
CC1(C)CC(=O)C(CCS(=O)(=O)OCC(F)(F)C(F)F)(CCS(=O)(=O)OCC(F)(F)C(F)F)C(=O)C1 | 2.97% (inactive) | 
CC(NC(=O)Cn1nc(C(N)=O)c2ccccc2c1=O)c1ccccc1 (stereo not given) |  | 35.5 µM (active)
O=C(CN1c2ccccc2S(=O)(=O)c2ccccc21)Nc1cccc(C(F)(F)F)c1 | -26.5% (inactive) | 
COc1ccc(C2C3=C(CCCC3=O)N(CC(=O)O)C3=C2C(=O)CCC3)cc1 |  | 10 µM (active)
COCCN1C(=O)c2n[nH]c(-c3ccco3)c2C1c1ccc(O)cc1 (stereo not given) | -7.24% (inactive) | 
O=C(Nc1cccnc1)[C@@H]1C[C@@H](c2ccc(F)cc2)N([S+](=O)([O-])c2ccccc2)C1 | 10.5% [at 176 µM] (inactive) | 
CN(CC(=O)NC(C)(C)C)Cc1cccc2cccnc12 | 20.8% (inactive) | 
COc1cc(S(=O)(=O)Nc2ccccc2OC)ccc1NC(C)=O | -2.8% (inactive) | 
COc1ccc(CN(C(=O)CSc2nnc(-c3ccc(OC)c(OC)c3)o2)c2ccc(F)cc2)cc1 | -16% (inactive) | 
CC1=C[C@@H](CNCC(C)C)[C@H](C(C)C)C[C@H]1Cc1nc2c(C)cccc2[nH]1 | 14.2% [at 176 µM] (inactive) | 
CC1(C(=O)NS(=O)(=O)C2CC2)CCCN(C(=O)CSc2ccccc2)C1 (stereo not given) | 2.48% (inactive) | 
Cc1ccc(C(NC(=O)C2CCN(CCOc3ccc(Cl)cc3Cl)CC2)c2ccccn2)cc1 (stereo not given) |  | 56.2 µM (active)
CC1CCCCN1C(C)CNC(=S)Nc1ccc(F)cc1F (stereo not given) | -8.73% (inactive) | 
Cc1ccc(C2(C(=O)N3C[C@@H](CN4CCCCC4)[C@@H](CO)C3)CC2)cc1 | -8.28% (inactive) | 

From PubChem BioAssay AID1671190 (National Center for Advancing Translational Sciences (NCATS), 2021)
